In experiment [1] the target is Retinoic acid receptor RXR-alpha (Homo sapiens) (UniProt P19793). Kind of experiment: qHTS assay to identify small molecule agonists of the RXR signaling pathway (AID 1159527; calls by dose curve; also: nearly all actives have a fitted effect of over 35% in size). The essentials:
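qHTS of the Tox21 10K library in GeneBLAzer RXR-alpha HEK 293T cells carrying a beta-lactamase reporter […]; 16 hr treatment, 9-cis retinoic acid as agonist control, FRET read-out.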
For orientation: qHTS replaces the single test concentration by a dilution series.

In experiment [2] the target is Nuclear receptor subfamily 1 group I member 3 (Homo sapiens) (UniProt Q14994). The experiment in a line: qHTS assay to identify small molecule antagonists of the constitutive androstane receptor (CAR) signaling pathway (AID 1224838).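 Also: HepG2 cells stably expressing hCAR with CYP2B6 luciferase reporter stimulated by CITCO; nearly all actives have a fitted effect of over 40% in size.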 The gist of the method: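 Antagonist mode used CITCO at a final 50 nM to activate CAR in human hepatoma HepG2 cells carrying stable hCAR and a 2.2 kb CYP2B6 promoter-luciferase construct. Compounds were tested at 15 concentrations over 24 h, with luminescence as the end point.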
Chain of Nuclear receptor subfamily 1 group I member 3 (Homo sapiens) (Q14994 whole entry, looked up): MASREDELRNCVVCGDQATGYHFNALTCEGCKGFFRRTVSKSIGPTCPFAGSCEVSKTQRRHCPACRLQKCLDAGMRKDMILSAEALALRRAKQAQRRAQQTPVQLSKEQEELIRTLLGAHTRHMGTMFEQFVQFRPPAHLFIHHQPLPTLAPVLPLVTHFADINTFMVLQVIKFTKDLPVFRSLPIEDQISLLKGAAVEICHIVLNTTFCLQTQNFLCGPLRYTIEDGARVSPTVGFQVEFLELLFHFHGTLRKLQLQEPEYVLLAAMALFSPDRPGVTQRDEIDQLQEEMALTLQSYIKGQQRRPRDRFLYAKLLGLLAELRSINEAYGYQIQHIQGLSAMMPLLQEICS

Experiment [3] can be described thus: A CellTox Green Cytotoxicity Assay to monitor cytotoxicity in HEK293 cells - 0 hour (AID 1224869). Also: nearly all actives have a fitted effect of over 50% in size. The essentials:
(§1)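 Cells (HEK293, 600/well) and dye reagent are dispensed together. After 5 h at 37 C, 23 nL compound is pinned in. Plates stay at 37 C for 40 h with fluorescence read at 0h, 8h, 16h, 24h, 32h and 40h.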

The nature of experiment [4]: qHTS RealTime-Glo MT Cell Viability Assay in HepG2 cells - 40 hour (AID 1224870). Also: nearly all actives have a fitted effect of over 50% in size. Also: potency is read from the fitted curve at half-maximal effect. The gist of the method:
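HepG2 cells (600/well) mixed with RealTime-Glo MT reagent, settled 5 h at 37 C/5% CO2 before compound addition. Nonlytic NanoLuc luminescence from viable-cell prosubstrate reduction read repeatedly during 40 h treatment at 37 C.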

Experiment [5] can be described thus: qHTS RealTime-Glo MT Cell Viability Assay in HEK293 cells - 40 hour (AID 1224874). Also: nearly all actives have a fitted effect of over 50% in size. Also: potency is read from the fitted curve at half-maximal effect. The conditions noted are these: RealTime-Glo luminescence; max response: hits give low values. The gist of the method: (§2)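 Real-time viability in HEK293: signal arises when living cells convert a prosubstrate for NanoLuc in the medium, so luminescence tracks viable cell number. Compound (23 nL, DMSO) added 5 h post-seeding; kinetic reads at 0–40 h, 37 C.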

Experiment [6] is described as follows: A CellTox Green Cytotoxicity Assay to monitor cytotoxicity in HepG2 cells - 16 hour (AID 1224876). Also: nearly all actives have a fitted effect of over 45% in size. Also: potency is read from the fitted curve at half-maximal effect. The essentials: (§3)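 Cells and non-lytic dye reagent are dispensed together (600 HepG2 cells/well) and incubated 5 h before DMSO compound transfer. Kinetic fluorescence is then recorded in the same wells during 40 h at 37 C.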
Experiment [7] can be described thus: qHTS RealTime-Glo MT Cell Viability Assay in HepG2 cells - 32 hour (AID 1224877). Also: nearly all actives have a fitted effect of over 55% in size. Also: potency is read from the fitted curve at half-maximal effect. The gist of the method:
(§4)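 Viability was tracked continuously by NanoLuc luminescence from prosubstrate reduced by living HepG2 cells, at successive time points over 40 h of compound exposure. Cells with reagent were preincubated 5 h at 37 °C before compound addition.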

A short description of experiment [8]: qHTS RealTime-Glo MT Cell Viability Assay in HEK293 cells - 0 hour (AID 1224880). Also: top concentration of the series differs between compounds; nearly all actives have a fitted effect of over 45% in size. The gist of the method: as §2
Experiment [9] can be described thus: A CellTox Green Cytotoxicity Assay to monitor cytotoxicity in HEK293 cells - 16 hour (AID 1224888). Also: nearly all actives have a fitted effect of over 35% in size. Also: potency is read from the fitted curve at half-maximal effect. The essentials: as §1
The nature of experiment [10]: qHTS RealTime-Glo MT Cell Viability Assay in HepG2 cells - 0 hour (AID 1224889). Also: nearly all actives have a fitted effect of over 50% in size. The essentials:
as §4

Experiment [11] in a line: A CellTox Green Cytotoxicity Assay to monitor cytotoxicity in HepG2 cells - 8 hour (AID 1224890). Also: nearly all actives have a fitted effect of over 45% in size. The essentials: as §3
Experiment [12] in a line: qHTS assay to identify small molecule antagonists of the estrogen receptor alpha (ER-alpha) signaling pathway using the BG1 cell line in the presence of 0.1 nM 17-beta-estradiol - cell viability counter screen (AID 1259241). Also: nearly all actives have a fitted effect of over 40% in size. The essentials: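 The cell line endogenously expresses full-length ER-alpha and carries four EREs driving luciferase. Cells are cultured 5 days hormone-free, treated 22 hr with compounds and 0.1 nM estradiol, then viability is read by fluorescence.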

A short description of experiment [13]: qHTS assay to identify small molecule antagonists of the androgen receptor (AR) signaling pathway using the MDA cell line in the presence of 0.5 nM R1881 - cell viability counter screen (AID 1259242). Also: nearly all actives have a fitted effect of over 45% in size. Also: potency is read from the fitted curve at half-maximal effect. The essentials:
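Steps: plate MDA-kb2 cells, rest 5 hr at 37C without CO2; pin in compounds in DMSO; add R1881 to 0.5 nM final; incubate 16 hr; add CellTiter-Fluor, 30 min; read fluorescence.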

A short description of experiment [14]: qHTS assay to identify small molecule HDAC inhibitors - cell viability counter screen (AID 1259365). The gist of the method: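 Viability readout: CellTiter-Glo luminescence. Wild-type HCT-116 cells, 2hr compound treatment following overnight attachment at 37 C.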
A short description of experiment [15]: qHTS assay to identify small molecule antagonists of the sonic hedgehog signaling (Shh) pathway (AID 1259369; calls by dose curve; also: nearly all actives have a fitted effect of over 45% in size; also: potency is read from the fitted curve at half-maximal effect). The essentials:
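Cells are plated and held 4hr at 37 C, compounds (DMSO) are pinned in, conditioned medium is added to stimulate the pathway, and after 24hr luciferase reagent is added for 30min before luminescence is read.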

Experiment [16] in a line: qHTS assay to identify small molecule agonists or antagonists of the thyroid stimulating hormone receptor (TSHR) signaling pathway - wild type cell line counter screen (AID 1259384; calls by dose curve). The gist of the method: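 Wild-type Hek293 cells, 800/well, 18 h at 37C, then compound with Ro20-1724 for 30 min RT. cAMP by HTRF (cAMP-d2/anti-cAMP cryptate), 1 h RT, fluorescence read. 15 concentrations, triplicates.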

Experiment [17] in a line: qHTS assay to identify small molecule agonists of the TGF-beta/Smad signaling pathway (AID 1346859; active = well fitted activation curve with a large enough effect in the signal ratio in the repeat runs, not every such curve was filed as active; the % refers to the signal ratio; also: series mostly up to about 77 µM). The essentials:
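Smad-responsive beta-lactamase reporter cells (HEK 293T) received compounds from DMSO stocks after overnight attachment, were incubated 5 hr, then treated 2 hr with FRET substrate before dual-emission fluorescence measurement (405 nm excitation).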

Experiment [18] deals with Cytochrome P450 2C19 (Homo sapiens) (UniProt P33261). The experiment in a line: Cytochrome P450 Family 2 Subfamily C Member 19 (CYP2C19) small molecule antagonists: luciferase reporter qHTS assay (AID 1671197). Also: nearly all actives have a fitted effect of over 65% in size. Also: potency is read from the fitted curve at half-maximal effect. The gist of the method:
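Luminescent readout of CYP2C19 activity: luciferin product detected 20 min after adding detection reagent. Before that, compound and enzyme-substrate mix preincubated 10 min at room temperature; NADPH-regenerating system started a 1 h, 37C reaction. Ketoconazole as positive control.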
(In a reporter assay the amount or activity of a reporter protein is the signal.)

Experiment [19] concerns the target Cytochrome P450 1A2 (Homo sapiens) (UniProt P05177). Kind of experiment: Cytochrome P450 Family 1 Subfamily A Member 2 (CYP1A2) small molecule antagonists: luciferase reporter qHTS assay (AID 1671199). Also: nearly all actives have a fitted effect of over 50% in size. Also: potency is read from the fitted curve at half-maximal effect. The gist of the method: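 Compounds were incubated with CYP1A2 and a luminogenic proluciferin substrate for 10 min at room temperature before the reaction was started with NADPH regeneration solution. After 1 h, detection reagent was added and light output, proportional to CYP activity, was recorded.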

Experiment [20] concerns the target Voltage-gated inwardly rectifying potassium channel KCNH2 (Homo sapiens) (UniProt Q12809). Kind of experiment: Human Ether-a-go-go-Related Gene (hERG) channel small molecule antagonists: fluorescence cell-based qHTS assay (AID 1671200). Also: nearly all actives have a fitted effect of over 50% in size. Also: potency is read from the fitted curve at half-maximal effect. The gist of the method: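 Quantitative HTS in hERG-U2OS cells: thallium entry through the channel reports activity, read as continuous 480/540 nm fluorescence over 2 min after stimulus addition.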
(Block of hERG is tested as a sign of cardiac risk.)

Where “and” joins values, the source holds several entries; their conditions need not be identical. Equal values may be shown once. Values without a mark were called inactive. Results filed as inconclusive are left out. Calls of active or inactive are those of the source. Unless noted, calls follow the shape of the dose curve; as a rule, active = well fitted curve in the direction sought with a large enough effect in the repeat runs; inconclusive = weak or mixed curves; inactive = no such curve, though single readings can be large; an effect the other way counts as inactive or inconclusive.
% is scaled to controls: 0 for no effect and ±100 for the full control effect.

Chain of Cytochrome P450 1A2 (Homo sapiens) (P05177 whole entry, looked up): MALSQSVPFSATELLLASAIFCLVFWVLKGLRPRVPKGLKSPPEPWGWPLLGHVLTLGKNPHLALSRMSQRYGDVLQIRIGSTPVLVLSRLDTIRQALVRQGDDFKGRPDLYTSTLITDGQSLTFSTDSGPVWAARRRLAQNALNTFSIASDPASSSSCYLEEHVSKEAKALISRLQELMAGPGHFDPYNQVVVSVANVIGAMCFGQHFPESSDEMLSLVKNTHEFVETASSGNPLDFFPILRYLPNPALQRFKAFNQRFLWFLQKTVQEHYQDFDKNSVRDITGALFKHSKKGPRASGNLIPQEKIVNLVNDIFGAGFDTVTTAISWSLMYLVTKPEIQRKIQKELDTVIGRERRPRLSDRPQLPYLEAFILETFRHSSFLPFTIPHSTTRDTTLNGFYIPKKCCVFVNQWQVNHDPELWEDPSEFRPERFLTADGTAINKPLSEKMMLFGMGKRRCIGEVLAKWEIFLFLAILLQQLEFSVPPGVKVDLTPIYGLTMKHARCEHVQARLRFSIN
Chain of Retinoic acid receptor RXR-alpha (Homo sapiens) (P19793 whole entry, looked up): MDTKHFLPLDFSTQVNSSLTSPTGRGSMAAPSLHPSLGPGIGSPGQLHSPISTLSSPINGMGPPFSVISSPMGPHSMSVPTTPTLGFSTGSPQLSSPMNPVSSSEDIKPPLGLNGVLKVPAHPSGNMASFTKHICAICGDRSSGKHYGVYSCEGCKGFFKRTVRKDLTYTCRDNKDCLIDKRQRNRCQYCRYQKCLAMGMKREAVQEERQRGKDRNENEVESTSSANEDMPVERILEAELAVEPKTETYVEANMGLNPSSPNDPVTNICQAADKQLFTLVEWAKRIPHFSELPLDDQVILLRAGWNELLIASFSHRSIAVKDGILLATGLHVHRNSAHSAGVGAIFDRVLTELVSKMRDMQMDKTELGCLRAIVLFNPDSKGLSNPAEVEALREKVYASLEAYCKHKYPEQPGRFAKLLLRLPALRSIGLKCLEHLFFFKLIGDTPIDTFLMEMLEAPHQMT
Chain of Cytochrome P450 2C19 (Homo sapiens) (P33261 whole entry, looked up): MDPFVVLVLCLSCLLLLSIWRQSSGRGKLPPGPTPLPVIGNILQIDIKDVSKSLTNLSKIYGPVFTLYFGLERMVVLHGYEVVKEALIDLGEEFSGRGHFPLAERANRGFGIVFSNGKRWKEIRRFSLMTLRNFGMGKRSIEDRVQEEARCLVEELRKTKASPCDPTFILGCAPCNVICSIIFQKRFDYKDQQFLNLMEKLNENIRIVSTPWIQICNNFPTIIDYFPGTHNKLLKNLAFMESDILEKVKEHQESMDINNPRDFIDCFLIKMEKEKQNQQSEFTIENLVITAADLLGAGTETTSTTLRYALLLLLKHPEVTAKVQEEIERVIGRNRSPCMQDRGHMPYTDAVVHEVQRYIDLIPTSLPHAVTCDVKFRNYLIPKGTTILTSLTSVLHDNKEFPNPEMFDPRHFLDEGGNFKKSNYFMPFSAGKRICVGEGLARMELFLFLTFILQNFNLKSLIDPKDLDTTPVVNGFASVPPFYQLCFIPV
Chain of Voltage-gated inwardly rectifying potassium channel KCNH2 (Homo sapiens) (Q12809 whole entry, looked up): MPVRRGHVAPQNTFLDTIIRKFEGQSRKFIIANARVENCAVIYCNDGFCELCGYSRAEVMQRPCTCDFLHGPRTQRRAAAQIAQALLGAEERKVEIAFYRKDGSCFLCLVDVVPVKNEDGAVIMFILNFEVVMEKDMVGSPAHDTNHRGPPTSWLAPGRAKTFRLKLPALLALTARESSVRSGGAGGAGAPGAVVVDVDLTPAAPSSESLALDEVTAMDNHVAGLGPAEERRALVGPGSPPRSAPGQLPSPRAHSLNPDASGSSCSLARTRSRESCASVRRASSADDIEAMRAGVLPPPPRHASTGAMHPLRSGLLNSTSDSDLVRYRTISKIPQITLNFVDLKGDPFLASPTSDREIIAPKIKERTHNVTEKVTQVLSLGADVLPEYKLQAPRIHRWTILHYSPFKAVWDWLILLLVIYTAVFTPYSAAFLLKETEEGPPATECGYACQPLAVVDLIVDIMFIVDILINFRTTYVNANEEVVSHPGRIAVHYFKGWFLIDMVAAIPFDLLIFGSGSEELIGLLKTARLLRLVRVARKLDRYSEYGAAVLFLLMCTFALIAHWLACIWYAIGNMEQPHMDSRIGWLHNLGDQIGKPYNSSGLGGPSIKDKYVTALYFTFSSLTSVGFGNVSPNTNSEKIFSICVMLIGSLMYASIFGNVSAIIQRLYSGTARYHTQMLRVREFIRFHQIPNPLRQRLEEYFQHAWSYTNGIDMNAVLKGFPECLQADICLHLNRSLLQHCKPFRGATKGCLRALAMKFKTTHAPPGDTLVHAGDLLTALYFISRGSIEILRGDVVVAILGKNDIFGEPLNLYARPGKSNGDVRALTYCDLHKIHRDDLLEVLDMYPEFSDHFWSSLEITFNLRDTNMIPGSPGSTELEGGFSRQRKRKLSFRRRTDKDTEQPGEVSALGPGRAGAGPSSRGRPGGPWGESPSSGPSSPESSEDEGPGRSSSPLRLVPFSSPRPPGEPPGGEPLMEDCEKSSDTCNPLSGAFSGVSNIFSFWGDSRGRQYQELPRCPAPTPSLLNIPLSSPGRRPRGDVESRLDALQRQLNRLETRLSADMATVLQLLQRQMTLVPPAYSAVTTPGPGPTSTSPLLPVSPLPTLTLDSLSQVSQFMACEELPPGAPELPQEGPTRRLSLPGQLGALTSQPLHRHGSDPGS

For the molecule `O=C(O)C(c1ccc(Cl)cc1)c1ccc(Cl)cc1`, the Potency result in [1] is “inactive”.
The same measure, in the same setting: for `c1ccncc1` the value was “inactive”.
As to `CCN(CC)C(=O)Cl`, the Potency entry in experiment [1], in experiment [2], in experiment [3], in experiment [4], in experiment [6] and in experiment [7] was “inactive” throughout. The Potency result in [9], in [10], in experiment [11], in experiment [12], in [13] and in experiment [15] was “inactive” in each case. The Potency result in experiment [18], in experiment [19] and in experiment [20] was “inactive” each time. In addition, the max response in [5] was 13.5%. For the same molecule, the result in experiment [8], in [14], in [16] and in experiment [17] was inactive.
With `OC(Cc1ccccc1Cl)(Cn1[nH]cnc1=S)C1(Cl)CC1` (centres undefined), the Potency result in experiment [2], in [3], in experiment [4], in experiment [6], in [7] and in experiment [9] was “inactive” each time. The Potency result in [10], in [11], in [12], in experiment [13] and in experiment [20] was “inactive” throughout. Besides, the call in [14], in experiment [16] and in [17] was inactive. Also, the Potency is 38.6 µM (active) in [15] and 1.26 µM (active) in experiment [18].
On to `Cc1cc(C(C)(C)c2ccc(O)c(C)c2)ccc1O`, for which the Potency entry in [2], in experiment [3], in [4], in experiment [6], in experiment [7] and in experiment [10] was “inactive” throughout. Moreover, the Potency entry in experiment [11] and in [12] was “inactive” in each case. In addition, the Potency in experiment [5] was 20.8 µM (active); in experiment [15], 16.4 µM (active); in experiment [18] it was 2.14 µM (active); in experiment [19], 33.9 µM (active). Further, the molecule was called inactive in experiment [8], in [14], in experiment [16] and in [17].
As to `CC(CCl)OC(C)CCl` (centres undefined), the Potency result in experiment [1] is “inactive”.
For `ClC1=C(Cl)[C@]2(Cl)[C@@H]3[C@@H](Cl)[C@H]4O[C@H]4[C@@H]3C1(Cl)C2(Cl)Cl`, the Potency result in experiment [2], in [3], in experiment [10], in experiment [12], in experiment [13] and in experiment [19] was “inactive” throughout. Besides, the molecule was called inactive in [8], in experiment [14] and in experiment [17]. Besides, the Potency in experiment [15] was 48.6 µM (active); in [20], 54.9 µM (active).
Regarding `c1ccc2c(c1)Sc1ccccc1N2CC1CN2CCC1CC2` (centres undefined), the Potency entry in [3], in experiment [12] and in experiment [19] was “inactive” each time. The Potency was 21.3 µM (active) in experiment [4]; 23.9 µM (active) in experiment [5]; 23.9 µM (active) in experiment [6]; 23.9 µM (active) in experiment [7]; 29.8 µM (active) in experiment [13]; 9.44 µM (active) in [15]. Further, the Potency in experiment [20] is 5.35 µM (active). Also, the result in experiment [14], in [16] and in experiment [17] was inactive.
As for `Clc1ccccc1-c1ccccc1Cl`, the Potency result in experiment [3], in [4], in experiment [6], in experiment [7], in experiment [10] and in [11] was “inactive” throughout. The Potency entry in experiment [12], in experiment [13], in experiment [15], in [18] and in [19] was “inactive” in each case. In addition, the molecule was called inactive in experiment [8], in [14] and in experiment [17]. The figures for the Potency in experiment [9] and in experiment [20] were 35.2 µM (active) and 27.9 µM (active), respectively.
With `CCOC(=O)C(O)(c1ccc(Cl)cc1)c1ccc(Cl)cc1`, the Potency result in [2], in experiment [3], in experiment [4], in experiment [6], in experiment [7] and in experiment [9] was “inactive” in each case. In addition, the Potency entry in experiment [10], in experiment [11], in [12] and in [13] was “inactive” in each case. Further, the Potency in [5] was 22.1 µM (active) and 34.7 µM (active); in experiment [15], 7.77 µM (active) and 19.3 µM (active); in [18] it was 453 nM (active) and 317 nM (active); in experiment [19] it was 40.3 µM (active) and 71 µM (active); in experiment [20], 22.1 µM (active) and 21.9 µM (active). Also, the result in [8], in experiment [14] and in [17] was inactive.
In the case of `Oc1c(Cl)ccc(Cl)c1Cl`, the Potency result in experiment [2] was “inactive”.
